Compound activity (PubChem)
ERp5 block = blocks human ERp5 reductase activity on insulin; ERp5 insulin aggregation, absorbance 650 nm, 90 min; inhibition, % at 9.99 µM; hit rate 0.05% among 350,000; AID 651711;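 active = mean replicate inhibition above about 25%, with every replicate also reaching it, limit read from the data, passing the limit was not always enough; inconclusive = only one of those two criteria met; inactive = neither criterion met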
Target sequence (Q15084 whole entry, looked up): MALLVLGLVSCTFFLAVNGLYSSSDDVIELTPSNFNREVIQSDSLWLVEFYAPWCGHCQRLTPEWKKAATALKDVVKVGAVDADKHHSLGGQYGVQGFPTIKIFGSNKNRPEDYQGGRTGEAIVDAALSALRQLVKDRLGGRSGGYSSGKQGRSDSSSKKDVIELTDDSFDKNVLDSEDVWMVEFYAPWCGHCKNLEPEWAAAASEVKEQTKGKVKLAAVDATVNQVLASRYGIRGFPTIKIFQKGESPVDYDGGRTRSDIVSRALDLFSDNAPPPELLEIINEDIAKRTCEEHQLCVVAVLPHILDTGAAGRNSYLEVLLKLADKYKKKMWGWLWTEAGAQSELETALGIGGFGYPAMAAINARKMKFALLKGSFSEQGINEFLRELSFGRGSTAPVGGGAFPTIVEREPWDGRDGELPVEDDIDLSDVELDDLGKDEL
Rtt109 Vps75 = inhibitors of Candida albicans Rtt109/Vps75 histone acetyltransferase | purified Rtt109/Vps75, ThioGlo CoA-SH fluorescence, 4 h | inhibition, % at 34.9 µM | hit rate 0.16% among 330,000;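 active = inhibition of at least 50% in every replicate; inconclusive = best replicate reaches 50% inhibition but some replicates fall short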
SIRT5 block = inhibitors of human sirtuin-5 desuccinylase; Purified SirT5, succinyl-peptide AMC, trypsin-coupled fluorescence; inhibition, % at 15 µM; hit rate 1.1% among 330,000; AID 652115; in the data active = inhibition above about 15%; inconclusive = no clear call, values can overlap the other calls
DENV2 CPE = protects cells from dengue virus 2 cytopathic effect; hit rate 1.7% among 350,000; CPE inhibition, % at 9.99 µM; DENV2-infected cells, cytopathic effect rescue, plate reader; in the data active = CPE inhibition above about 20%, passing the limit was not always enough; inconclusive = no clear call, values can overlap the other calls; tested in BHK-21 cells;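 also: 0% = median of neutral control wells and 100% = median of positive control wells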
PDI turbidity = PDI (human) enzyme inhibition | PDI insulin aggregation turbidity, A650, 90 min | P07237 | hit rate 0.052% among 350,000 | AID 588391 | inhibition, % at 10 µM;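 active = mean inhibition across replicates of 30% or more, whatever share of single replicates reach that level; inconclusive = mean inhibition below 30% while every single replicate reaches 30%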
Starred values were filed as active, the others as inactive; u = inconclusive; x = no result shown. An excerpt weighted towards active compounds, which were near 2.3% of everything screened.

SMILES	ERp5 block	Rtt109 Vps75	SIRT5 block	DENV2 CPE	PDI turbidity
CC1=C(C)/C(=N\OS(=O)(=O)c2ccccc2)C=CC1=O	-7.6	147.3*	-5.9	x	0.4
C[C@@H]1CN([C@@H](C)CO)C(=O)c2cc(NC(=O)c3ccncc3)ccc2O[C@@H]1CN(C)S(=O)(=O)c1cn(C)cn1	5.8	x	0.5	u	x
CCC(=O)N1C[C@@H](C)[C@H](OC)CN(C)C(=O)c2cc(NC(=O)Nc3cccc(F)c3)ccc2OC[C@@H]1C	-2.6	x	15.3*	-5.6	x
CS(=O)(=O)N1CCCCN2[C@@H](CO)[C@@H](c3ccc(C4=CCCC4)cc3)[C@@H]2C1	6.0	x	2.4	29.2*	x
Cc1ccc(S(=O)(=O)N2C[C@@H](C)[C@]3(C2)[C@H](O)[C@H](OC(=O)NCc2ccco2)C[C@H]2C(=O)N(c4ccccc4)C(=O)[C@H]23)cc1	0.0	x	21.6*	-8.3	11.7
CN(C)C(=O)[C@H]1[C@H](CO)[C@H]2Cn3c(ccc(-c4ccncc4)c3=O)[C@@H]1N2CC1CC1	6.5	x	-7.4	0.4	x
COC(=O)C1CCN(Cc2ccc(OCCCN3CCN(c4ccc([N+](=O)[O-])cc4)CC3)cc2)CC1	2.7	0.2	15.8*	3.8	2.4
Cc1ccccc1NC(=O)C(NC1CCCCC1)C(C)C (stereo not given)	4.6	-7.1	35.9*	-2.0	5.1
C/C=C/c1ccc([C@@H]2[C@@H](CO)N(C(C)=O)C23CN(C(=O)c2ccccc2)C3)cc1	-4.0	x	-1.4	-0.1	x
COCC(=O)N1[C@H](CO)[C@@H](c2ccccc2)[C@H]1CNC(=O)c1ccccn1	5.6	x	6.6	3.6	x
Cc1noc(C)c1NC(=O)N(C)C[C@@H]1OCCCC[C@@H](C)Oc2ccc(NC(=O)Nc3cccc4ccccc34)cc2C(=O)N([C@@H](C)CO)C[C@@H]1C	1.4	x	x	37.6*	x
O=C(C[C@@H]1C[C@H]2c3cc(NC(=O)NC4CCCC4)ccc3O[C@H]2[C@@H](CO)O1)NCc1ccc(Cl)cc1	x	x	2.7	7.2	x
CC(C)COc1ccc(S(=O)(=O)NNC(=O)c2cc3ccccc3o2)cc1	x	-8.4	x	x	-2.9
C/C=C/c1ccc2c(c1)O[C@H](CN(C)Cc1ccccc1)[C@@H](C)CN([C@@H](C)CO)S2(=O)=O	-1.8	x	18.0*	14.2	x
Cc1ccc(S(=O)(=O)N(CC(=O)O)Cc2ccco2)cc1	-5.4	2.2	-0.7	28.0*	10.5
C[C@@H](NC(=O)C[C@@H]1C=C[C@H](NC(=O)Nc2ccc3c(c2)OCO3)[C@@H](CO)O1)c1ccccc1	0.0	x	-0.8	-1.7	x
CC(C)OC1=CC(=O)OC(c2cccc(Cl)c2)C1 (stereo not given)	0.4	x	-1.1	30.9*	x
N#C[C@@H]1[C@H](c2ccc(C3=CCCCC3)cc2)[C@H](CO)N1C(=O)CN1CCOCC1	0.6	x	-3.6	7.5	x
Cc1sc(NC(=O)CCl)c(C(=O)c2ccccc2)c1C	x	4.1	x	x	71.6*
Nc1[nH]c(C(=O)c2ccccc2)c(-c2ccc(Cl)c(F)c2)c1C(=O)NCCc1c[nH]c2ccccc12	-1.3	x	38.7*	3.3	x
Cc1ccc(S(=O)(=O)NC[C@@H]2CC[C@@H]3[C@@H](CN3Cc3ccccc3C(=O)O)O2)cc1	2.0	x	4.7	1.2	x
C[C@@H]1CN([C@@H](C)CO)C(=O)c2cccc(NC(=O)c3ccc(-c4nccs4)cc3)c2O[C@H]1CN(C)C	4.4	x	-2.1	73.0*	x
C[C@@H]1CN([C@H](C)CO)S(=O)(=O)c2ccc(C#Cc3ccccn3)cc2O[C@@H]1CN(C)Cc1cccc(F)c1	6.8	x	26.8*	8.8	x
C[C@@H]1CCCCO[C@H](CN(C)S(=O)(=O)c2ccccc2)[C@@H](C)CN([C@@H](C)CO)C(=O)c2cc(NC(=O)c3ccccc3)ccc2O1	4.6	x	1.4	-3.9	x
COc1ccc(CCN2CC(C(=O)NCCc3ncccc3C)CCC2=O)cc1 (stereo not given)	2.7	x	1.8	33.9*	13.8
SMILES	ERp5 block	Rtt109 Vps75	SIRT5 block	DENV2 CPE	PDI turbidity
Cc1noc(C)c1NC(=O)Nc1ccc2c(c1)CC(=O)N([C@H](C)CO)C[C@H](C)[C@H](CN(C)S(=O)(=O)c1ccc(Cl)cc1)O2	3.6	x	8.0	1.8	x
COc1ccc(COC(=O)C2=C(C)NC(=O)NC2c2ccccc2)cc1 (stereo not given)	1.7	-23.4	11.7	18.9	2.1
O=C(c1ccco1)N(CCC(c1ccccc1)c1ccco1)Cc1ccco1 (stereo not given)	x	26.5	x	x	5.0
Cn1cc(-c2cnc3c(NC=O)cc(-c4cccc(C(F)(F)F)c4)cn23)cn1	-0.3	x	-2.2	27.0*	3.2
CCOC(=O)/C=C/c1cc(F)ccc1O	-0.1	x	0.6	20.7*	x
CCCN(CC(=O)Nc1ccccc1C)C(=O)C1CCN(S(=O)(=O)c2ccc3c(c2)OCCO3)CC1	3.3	19.8	-2.0	-5.6	6.8
CCC(=O)N(C)C[C@@H]1Oc2cc(-c3cncnc3)ccc2S(=O)(=O)N([C@@H](C)CO)C[C@H]1C	3.5	x	-6.3	-1.7	x
COc1cccc(NC(=O)N2C[C@@H](O)COC[C@@H]3O[C@H](CC(=O)NCc4ccccc4F)CC[C@H]32)c1	2.6	x	-1.6	1.9	x
O=c1c(O)c(-c2ccc(O)cc2)oc2cc(O)cc(O)c12	-1.2	13.8	0.8	-1.3	x
O=C(c1ccc(N2CCCC2)c([N+](=O)[O-])c1)N1CCN(S(=O)(=O)c2ccccc2)CC1	2.5	10.1	32.6*	8.4	0.0
C/C=C/c1ccc([C@@H]2[C@H](CO)N(CC3CC3)C23CN(S(=O)(=O)CC)C3)cc1	1.3	x	22.6*	-10.8	x
Cc1cccc(NC2=C(NCCO)C(=O)c3ccccc3C2=O)c1	-7.1	-6.2	1.9	-0.4	1.7
COCC#Cc1ccc([C@H]2[C@H]3CN(S(=O)(=O)c4cccc(OC)c4)CCCCN3[C@H]2CO)cc1	-4.1	x	9.6	22.5*	x
Cc1ccc(S(=O)(=O)Nc2ccc3c(c2)CC(=O)N([C@H](C)CO)C[C@H](C)[C@H](CN(C)C(=O)Nc2c(C)noc2C)O3)cc1	-6.3	x	7.9	-9.4	x
COc1ccc(/C=C(/NC(=O)c2ccc(OC)c(OC)c2)C(=O)NCCc2c[nH]c3ccccc23)cc1	-6.2	-10.7	-3.5	20.2*	-10.0
Cc1noc(C)c1NC(=O)N(C)C[C@@H]1Oc2ccc(NC(=O)C3CCCCC3)cc2CC(=O)N([C@@H](C)CO)C[C@@H]1C	-1.2	x	-6.0	30.9*	x
CN1CCN(C(=O)C[C@H]2CC[C@@H]3[C@H](COC[C@@H](O)CN3C(=O)Nc3ccc4c(c3)OCO4)O2)CC1	-0.7	x	2.2	4.1	x
